Hits are enriched below; roughly 2.3% of the tested compounds scored in any of these assays.
12-LOX inh – blocks human arachidonate 12S-lipoxygenase | P18054 | purified 12hLO, xylenol orange hydroperoxide absorbance | Potency, µM (highest dose often 108 µM), usual class: inhibitors | 580,000 tested, 1.1% active | AID 1671190
Target sequence (P18054 whole entry, looked up): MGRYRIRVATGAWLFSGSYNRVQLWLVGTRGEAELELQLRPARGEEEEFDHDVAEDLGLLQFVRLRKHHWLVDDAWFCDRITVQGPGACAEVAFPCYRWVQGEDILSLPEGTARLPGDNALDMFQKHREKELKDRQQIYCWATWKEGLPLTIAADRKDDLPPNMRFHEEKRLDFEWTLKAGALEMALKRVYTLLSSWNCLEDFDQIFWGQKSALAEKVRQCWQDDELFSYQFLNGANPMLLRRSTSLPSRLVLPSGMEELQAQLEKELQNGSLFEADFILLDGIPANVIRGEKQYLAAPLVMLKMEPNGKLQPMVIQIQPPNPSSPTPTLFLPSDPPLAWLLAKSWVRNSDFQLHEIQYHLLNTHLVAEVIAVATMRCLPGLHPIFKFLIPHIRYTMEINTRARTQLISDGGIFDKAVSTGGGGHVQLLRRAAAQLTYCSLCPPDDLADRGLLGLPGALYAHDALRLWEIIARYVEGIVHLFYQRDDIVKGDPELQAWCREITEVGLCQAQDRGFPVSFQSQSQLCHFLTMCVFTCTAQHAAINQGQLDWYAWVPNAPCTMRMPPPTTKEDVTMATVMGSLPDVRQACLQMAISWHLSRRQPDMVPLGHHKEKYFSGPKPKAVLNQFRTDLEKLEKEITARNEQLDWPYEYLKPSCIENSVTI
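Purified human 12hLO at 150 nM in 25 mM Hepes, 0.01% Triton X-100, pH 7.0, preincubated 15 min at room temperature with compound. Reaction started with 40 uM arachidonic acid, 30 min at room temperature. Hydroperoxide measured by Fe-xylenol orange, 573/405 nm absorbance ratio.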
Glioma ERSR ind – inducers of ER stress response in human glioma cells | U87-MG GRP78 promoter luciferase reporter, 16 h | Potency, µM, actives largely listed as activators | 420,000 tested, 0.02% active | AID 602332; also: series mostly up to about 76 µM; nearly all actives have a fitted effect of over 35% in size
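ERSR induction read as luciferase luminescence (Bright-Glo, 10 min at room temperature) in stably transfected human U87-MG glioma cells exposed to compounds for 16 h, using GRP78 as sensor.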
GLP-1R inv ag – inverse agonists of human GLP-1 receptor. 410,000 tested, 1.6% active. HEK293 GLP-1R CRE-luciferase, luminescence, 24 h; GLP-1R form is constitutively active. Potency, µM (titrated, usually from 38.3 µM), most hits filed as inhibitors; also: nearly all actives have a fitted effect of over 55% in size
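qHTS in 1536-well format: reporter HEK293 cells expressing constitutive GLP-1R activity in DMEM + 10% Nu serum, 24 hr with compounds at 37 deg C, luminescence read after 12 min with detection reagent.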
PTHR1 ag – PTHR1 (human) receptor agonism; Q03431; 410,000 tested, 0.075% active; HEK293 GP2 PTHR1 cells, GloSensor cAMP luminescence, 1 h; AID 743266; Potency, µM (titrated, usually from 115 µM), most hits filed as activators; also: nearly all actives have a fitted effect of over 55% in size
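HEK-293-derived GP2 cells expressing PTHR1 and a GloSensor cAMP reporter, 3,000/well, plated overnight, given luciferin plus IBMX (each 0.5 mM as added) for 1 h at 37 °C, then compound for 1 h at 37 °C. Luminescence was read after 15 min at room temperature.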
GLP1R ag – agonists of human GLP-1 receptor | P43220 | HEK293 GLP-1R CRE-luciferase, luminescence, 4-6 h; cells express a hypersensitive GLP-1R form | Potency, µM (highest dose often 45.6 µM), most hits filed as activators | AID 624172 | 380,000 tested, 0.007% active
GLS inhibitor – blocks human kidney-isoform glutaminase activity; Potency, µM (series often up to 45.5 µM), usual class: inhibitors; 410,000 tested, 0.21% active; AID 624170; GLS enzymatic activity, qHTS titration
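Assay buffer: 45 mM KH2PO4 pH 8.2, 0.02% Tween-20. hKGA acts on L-glutamine (1 mM solution added); product glutamate is reported by an oxidase/peroxidase Amplex Red coupling, with fluorescence taken at baseline and 30 min.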
Each line names hits and unclear results; the compound was inactive in the other large screens; ! = repeats disagree. Calls follow the shape of the dose curve; as a rule, active = well fitted curve in the direction sought with a large enough effect; inconclusive = small, poorly fitted or top-dose-only effect, or another doubt; inactive = no such curve, though single readings can be large; an effect the other way counts as inactive or inconclusive.

CN(C)CCCNc1ncnc2c1c(-c1ccccc1)cn2-c1ccccc1	12-LOX inh inconclusive, GLP-1R inv ag 4µM
CCN(CC(=O)Nc1ccccc1OC)C(=O)Cc1nc(-c2ccccc2)oc1C	none (no result: Glioma ERSR ind, GLP-1R inv ag, PTHR1 ag, GLP1R ag, GLS inhibitor)
O=C(NCc1ccccc1OC(F)F)c1ccccc1-n1cnnn1	none (no result: Glioma ERSR ind, GLP-1R inv ag, PTHR1 ag, GLP1R ag, GLS inhibitor)
Cc1cccc[n+]1CCCCCCCCCC[n+]1ccccc1C	12-LOX inh 14µM!
O=C(c1ccc(Cl)cc1Cl)N(CCS(=O)(=O)N1CCCCC1)Cc1cccnc1	12-LOX inh 0.5µM (no result: Glioma ERSR ind, GLP-1R inv ag, PTHR1 ag, GLP1R ag, GLS inhibitor)
Cc1ccc2c(c1C)NC(C(=O)O)C1CC=CC21 (stereo unspecified)	GLS inhibitor inconclusive (no result: 12-LOX inh)
COc1ccc(C(=O)c2c(N)c(C(=O)Nc3ccccc3)c3ccccn23)cc1	none (no result: Glioma ERSR ind, GLP-1R inv ag, PTHR1 ag, GLP1R ag, GLS inhibitor)
COc1ccc(-n2cc(-c3ccccc3)c3c(NC4CCCC4)ncnc32)cc1	GLP-1R inv ag 1.8µM (no result: GLP1R ag)
O=C(/C=C/c1ccccc1)Nc1cccc(S(=O)(=O)Nc2ccccc2F)c1	12-LOX inh 22µM, GLP-1R inv ag inconclusive
Cc1nnc(SCC(=O)NC(=O)NCCC(C)C)s1	none
c1ccc(-c2cn(-c3ccccc3)c3ncnc(N4CCCCC4)c23)cc1	GLP-1R inv ag 3.2µM
O=C(Nc1csnn1)c1csnn1	12-LOX inh 10µM
CC(Sc1ccccc1)C(=O)NC1CCCCC1 (stereo unspecified)	none (no result: Glioma ERSR ind, GLP-1R inv ag, PTHR1 ag, GLP1R ag, GLS inhibitor)
O=[N+]([O-])c1ccc(N/N=C2/CCCCC2c2ccccn2)cc1 (stereo unspecified)	12-LOX inh inconclusive, GLP-1R inv ag 1.3µM
CC(C)C(=O)Nc1cccc(C(=O)NCc2ccc3c(c2)OCO3)c1	none
CCC(=O)OC1(C)C(=O)C2=COC(c3ccc(OC)cc3)=CC2=C(Br)C1=O (stereo unspecified)	12-LOX inh 50µM
S=C(c1cn(Cc2ccccc2)c2ccccc12)N1CCOCC1	12-LOX inh inconclusive, GLP-1R inv ag inconclusive
Cc1cccc(N2CCN(c3ccc(C(=O)O)cc3NC(=O)c3cccc(Cl)c3)CC2C)c1 (stereo unspecified)	12-LOX inh 45µM (no result: GLP1R ag)
CC(C(=O)Nc1ccc(C#N)cc1)N(C)CC(=O)Nc1cccc(F)c1 (stereo unspecified)	PTHR1 ag inconclusive
Cc1nc2cc(NC(=O)COc3ccc(C#N)cc3)ccc2o1	none (no result: Glioma ERSR ind, GLP-1R inv ag, PTHR1 ag, GLP1R ag, GLS inhibitor)
COc1cc(Nc2nc3ccccc3nc2C(=O)OC(C)C)cc(OC)c1	12-LOX inh 6.3µM (no result: Glioma ERSR ind, GLP-1R inv ag, PTHR1 ag, GLP1R ag, GLS inhibitor)
Cc1nc(N2CCN(c3ccccn3)CC2)c2c(C)c(C(=O)Nc3c(C)cc(Br)cc3C)sc2n1	GLP-1R inv ag 2µM
Cc1ccc(NS(=O)(=O)c2cc([N+](=O)[O-])ccc2NNC(=S)Nc2cc(C)ccc2C)c(C)c1	12-LOX inh 25µM, GLP-1R inv ag inconclusive
O=C(Nc1ccccc1Cl)c1ccccc1Oc1ccc(C(F)(F)F)cc1[N+](=O)[O-]	12-LOX inh inconclusive, GLP-1R inv ag 7.1µM
O=C(CSc1nc2nc[nH]c2c(=O)[nH]1)NCc1ccc(F)cc1	none (no result: Glioma ERSR ind, GLP-1R inv ag, PTHR1 ag, GLP1R ag, GLS inhibitor)
NC(=S)Nc1ccc(F)cc1F	none
O=C(O)CSc1cc(Cl)ccc1Cl	none (no result: Glioma ERSR ind, GLP-1R inv ag, PTHR1 ag, GLP1R ag, GLS inhibitor)
COc1ccc(C2=NN(c3ccccc3)C(c3ccc(OC)c(OC)c3)C2)cc1 (stereo unspecified)	none
Cc1ccnc(NC(=O)c2ccc(OCC3CCCO3)cc2)c1 (stereo unspecified)	GLP-1R inv ag 5.6µM
N#Cc1ccc(COC(=O)c2ccc3c(c2)NC(=O)CS3)cc1	none (no result: Glioma ERSR ind, GLP-1R inv ag, PTHR1 ag, GLP1R ag, GLS inhibitor)
Cc1sc2ncnc(N3CCC(C(=O)N(C)CC(=O)Nc4cccc(F)c4)CC3)c2c1C	GLP-1R inv ag inconclusive
CCC(=O)OC1(C)C(=O)C=C2C=C(c3ccc(C#N)cc3)OC=C2C1=O (stereo unspecified)	12-LOX inh 5.6µM
COc1ccc(N2C(=O)CN(C3CCCCC3)[C@H]3CS(=O)(=O)C[C@H]32)cc1	12-LOX inh 10µM (no result: Glioma ERSR ind, GLP-1R inv ag, PTHR1 ag, GLP1R ag, GLS inhibitor)
CCCCNC(=O)CNC(=S)N(Cc1ccccc1)Cc1cccs1	GLP-1R inv ag 5µM
CCCc1c(-c2cccc(Br)c2)ncn1Cc1cccc(-c2ccccc2)c1	12-LOX inh 3.5µM, GLP-1R inv ag inconclusive (no result: Glioma ERSR ind, GLP1R ag, GLS inhibitor)
Clc1ccc(OCCN2CCOCC2)cc1	none
O=Cc1ccc(N2N=C(c3ccccc3)CC2c2ccccc2)cc1 (stereo unspecified)	GLP-1R inv ag inconclusive
CCCOc1ccc(C(=O)N2CCC(c3nc4ccccc4s3)CC2)cc1	GLP-1R inv ag inconclusive (no result: GLP1R ag)

High-throughput results from PubChem.
